Here are results for 7 compounds from PubChem BioAssay (NCATS).

Structures are written as SMILES. A number with no mark means an inactive call. Results filed as inconclusive are left out. Calls of active or inactive are those of the source. Unless noted, calls follow the shape of the dose curve; as a rule, active = well fitted curve in either direction with a large enough effect (not every such curve was filed as active); inconclusive = small, poorly fitted or top-dose-only effect, or another doubt; inactive = flat fitted curve, though single readings scatter.

The target in test [1] is Lysosomal acid glucosylceramidase (Homo sapiens) (UniProt P04062). As to the kind of experiment: Glucocerebrosidase-p2 (AID 348; in the data active = potency below about 10 µM; also: potency is read from the fitted curve at half-maximal effect). Particulars: purified GBA, blue fluorogenic substrate, 40 min. In outline: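 Normal human glucocerebrosidase (0.2 nM) with blue fluorogenic substrate (80 uM final) in citrate/phosphate pH 5.9 with 10mM sodium taurocholate, 0.01% tween-20; 40 min RT, NaOH/glycine stop; fluorescence Ex 365/Em 440; AC50 from a titration from 0.6 nM upwards.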
Lysosomal acid glucosylceramidase (Homo sapiens), sequence (P04062 whole entry, looked up): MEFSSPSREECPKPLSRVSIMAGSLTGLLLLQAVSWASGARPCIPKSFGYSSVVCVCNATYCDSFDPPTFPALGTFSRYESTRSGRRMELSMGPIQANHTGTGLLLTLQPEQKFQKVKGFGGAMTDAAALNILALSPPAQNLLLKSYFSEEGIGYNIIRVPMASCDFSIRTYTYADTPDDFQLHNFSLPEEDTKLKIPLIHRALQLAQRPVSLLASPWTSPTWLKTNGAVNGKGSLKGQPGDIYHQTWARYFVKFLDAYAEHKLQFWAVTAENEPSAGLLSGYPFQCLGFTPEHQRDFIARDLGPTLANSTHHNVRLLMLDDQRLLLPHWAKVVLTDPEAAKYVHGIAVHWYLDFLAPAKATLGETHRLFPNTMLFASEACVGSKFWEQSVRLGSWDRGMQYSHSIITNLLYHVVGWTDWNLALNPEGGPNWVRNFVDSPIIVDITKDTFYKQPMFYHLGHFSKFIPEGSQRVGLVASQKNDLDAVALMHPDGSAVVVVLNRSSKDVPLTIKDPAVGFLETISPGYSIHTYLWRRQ

Test [2] in a line: AP1 Signaling Pathway (AID 357).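 Also: ME-180 reporter cells stimulated with EGF at its EC50 level; % is scaled to controls: 0 for no effect and ±100 for the full control effect.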 The settings on record: ME-180 AP-1-bla reporter, EGF-induced, beta-lactamase ratio, 5 h; at 7.69 µM (top of the series) unless noted. The essentials:
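First, ME-180 AP-1-bla cells were cultured overnight at 37 °C in low-serum Opti-MEM. Next, titrated compounds with EC50 EGF were incubated 5 hours. Finally, CCF4 was added for 2.5 hours and the 460/530 nm ratio recorded.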

For test [3], the target named is Cytochrome P450 1A2 (Homo sapiens) (UniProt P05177). As to the kind of experiment: p450-cyp1a2 (AID 410; calls by dose curve; also: potency is read from the fitted curve at half-maximal effect). Particulars: recombinant CYP1A2, luciferin-ME demethylation, luminescence; series mostly up to 57 µM. In outline: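 20nM CYP1A2, 100uM Luciferin-ME (=Km), 100mM KPO4; cpd 10 min RT; +NADPH regen, 60 min RT; stop/detect 20 min; luminescence. Normalized to furafylline 57 uM = full inhibition.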
Cytochrome P450 1A2 (Homo sapiens), sequence (P05177 whole entry, looked up): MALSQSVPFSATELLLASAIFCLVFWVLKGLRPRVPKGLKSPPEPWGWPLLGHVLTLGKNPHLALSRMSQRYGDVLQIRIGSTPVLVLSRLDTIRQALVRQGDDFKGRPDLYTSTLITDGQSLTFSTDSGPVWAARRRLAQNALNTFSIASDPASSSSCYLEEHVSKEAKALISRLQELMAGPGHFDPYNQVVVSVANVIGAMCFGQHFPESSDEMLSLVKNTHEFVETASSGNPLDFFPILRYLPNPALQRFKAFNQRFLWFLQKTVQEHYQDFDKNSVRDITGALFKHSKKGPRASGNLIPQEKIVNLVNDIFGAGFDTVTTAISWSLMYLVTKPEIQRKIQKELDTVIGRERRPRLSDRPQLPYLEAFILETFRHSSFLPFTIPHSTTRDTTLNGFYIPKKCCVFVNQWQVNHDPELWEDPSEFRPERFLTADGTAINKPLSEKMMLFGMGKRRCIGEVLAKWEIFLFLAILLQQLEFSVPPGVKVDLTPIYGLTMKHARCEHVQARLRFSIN

A short description of test [4]: NFAT Signaling Pathway (AID 444).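 Also: carbachol stimulus at about its EC50 of 1 µM final; % is scaled to controls: 0 for no effect and ±100 for the full control effect.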 The settings on record: Jurkat NFAT-bla M1, carbachol, beta-lactamase ratio, 5 h; at 7.69 µM (top of the series) unless noted. The essentials:
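Jurkat cells with NFAT-driven β-lactamase reporter and co-expressed M1 receptor, stimulated with carbachol (final 1 uM, ~EC50), compound titration, 5 h at 37 °C. CCF4 loaded 1 h at RT; 460/530 nm ratio gave %activity and AC50.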

A short description of test [5]: Stat Signaling Pathway (AID 446).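 Also: ME-180 cervical cancer cells given 40 pM IL-6 alongside compound; SIE-controlled beta-lactamase reporter measured as 460/530 nm FRET emission ratio; % is scaled to controls: 0 for no effect and ±100 for the full control effect.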 Particulars: ME-180 SIE beta-lactamase reporter, IL-6 stimulated, 5 h; at 7.69 µM (top of the series) unless noted. The essentials: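 Normalization used AC90 stimulation (300 pM IL-6) and AC90 inhibition (125 nM pan-JAK inhibitor at 40 pM IL-6). The underlying signal is SIE-driven beta-lactamase in ME-180 cells after 5 h IL-6 exposure with compound.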

The target of test [6] is Glucocorticoid receptor (Homo sapiens) (UniProt P04150). Briefly: GR-GFP Redistribution (AID 450;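 active = compounds whose dose series gives a full or clear partial fitted curve of increased nuclear translocation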; also: potency is read from the fitted curve at half-maximal effect). The settings on record: U2OS GR-GFP nuclear translocation, laser cytometry, 2 h.
Glucocorticoid receptor (Homo sapiens), sequence (P04150 whole entry, looked up, the tested form may be a part): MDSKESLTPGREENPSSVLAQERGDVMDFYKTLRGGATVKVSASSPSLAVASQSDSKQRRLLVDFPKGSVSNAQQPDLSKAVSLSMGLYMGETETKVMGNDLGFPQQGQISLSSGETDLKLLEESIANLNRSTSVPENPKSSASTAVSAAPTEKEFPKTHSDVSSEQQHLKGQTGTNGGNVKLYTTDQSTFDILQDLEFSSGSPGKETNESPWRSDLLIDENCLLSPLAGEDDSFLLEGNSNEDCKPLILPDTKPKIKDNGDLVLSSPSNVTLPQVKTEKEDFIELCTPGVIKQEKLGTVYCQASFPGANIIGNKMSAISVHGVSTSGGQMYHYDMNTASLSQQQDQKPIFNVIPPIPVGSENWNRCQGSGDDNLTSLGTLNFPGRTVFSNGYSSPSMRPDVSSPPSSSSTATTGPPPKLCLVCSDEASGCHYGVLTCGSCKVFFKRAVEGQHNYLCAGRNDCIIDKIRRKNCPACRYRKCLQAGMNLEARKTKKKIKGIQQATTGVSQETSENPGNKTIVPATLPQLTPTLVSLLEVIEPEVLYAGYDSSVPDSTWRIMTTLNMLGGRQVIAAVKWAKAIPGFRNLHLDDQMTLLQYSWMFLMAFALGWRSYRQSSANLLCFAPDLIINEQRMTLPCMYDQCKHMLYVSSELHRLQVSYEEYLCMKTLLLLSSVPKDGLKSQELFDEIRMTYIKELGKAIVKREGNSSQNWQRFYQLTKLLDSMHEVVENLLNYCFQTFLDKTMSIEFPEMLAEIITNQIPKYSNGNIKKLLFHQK
For test [7] the target is unchanged. As to the kind of experiment: GR-EFC Redistribution (AID 451; calls by dose curve; also: potency is read from the fitted curve at half-maximal effect). Particulars: CHO-K1 GR-EFC translocation, beta-gal luminescence, 2 h. The essentials: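 CHO-K1 cells expressing nuclear EA and GR-ED fragments of b-gal; compounds titrated up to 46 uM final, 2 h at 37 C. GR nuclear translocation read as complemented b-gal luminescence after 1 h RT detection.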
Test [8] concerns the target Mitogen-activated protein kinase 10 (Mus musculus) (UniProt Q61831). As to the kind of experiment: JNK3 AlphaScreen Assay (AID 530).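 Also: kinase came from lysate of stimulated human HepG2 cells; signal reports phosphorylation of biotinylated GST-cJun 1-79 at Ser73 with 10 µM ATP; % is scaled to controls: 0 for no effect and ±100 for the full control effect.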 Particulars: JNK3 lysate, c-Jun phosphorylation; series mostly up to 57.1 µM. The essentials:
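HepG2 lysate (IL-1b/TNFa pre-activated) + biotin-GST-cJun 1-79 + anti-pSer73 cJun; cpd titration, 15 min RT; ATP 10 uM start; Tris pH 7.6, MgCl2, DTT, vanadate; beads in EDTA buffer; AlphaScreen.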
Background: In Alpha technology, singlet oxygen from a donor bead excites a nearby acceptor bead.

Test [9] concerns the target Cytochrome P450 3A4 (Homo sapiens) (UniProt P08684). As to the kind of experiment: qHTS Assay for Inhibitors and Substrates of Cytochrome P450 3A4 (AID 884; active = well fitted curve in the direction sought with a large enough effect; an effect the other way counts as inactive or inconclusive; also: potency is read from the fitted curve at half-maximal effect; nearly all actives have a fitted effect of over 50% in size). The settings on record: recombinant CYP3A4, Luciferin-PPXE luminescence; series mostly up to 57.1 µM. The essentials: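 Luminescent readout of luciferin produced by CYP3A4 (20 nM) dealkylation of Luciferin-PPXE, 25 uM (its KM). NADPH-driven reaction ran 60 min at RT after 10 min compound preincubation; data scaled to 57 uM ketoconazole as 100% inhibition.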
On the technique in general: Quantitative high-throughput screening tests each substance at several concentrations.

The target is the same in test [10]. As to the kind of experiment: qHTS Assay for Activators of Cytochrome P450 3A4 (AID 885; active = well fitted curve in the direction sought with a large enough effect; an effect the other way counts as inactive or inconclusive; also: nearly all actives have a fitted effect of over 65% in size). The settings on record: recombinant CYP3A4, Luciferin-PPXE luminescence, 60 min; series mostly up to 57.1 µM. In outline:
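Human CYP3A4 dealkylates Luciferin-PPXE to luciferin, which luciferase detection converts to light. Substrate was at its KM (25uM), buffer 200mM KPO4, reaction 60 min at RT.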

A short description of test [11]: Primary qHTS for small molecule stabilizers of the endoplasmic reticulum resident proteome: Secreted ER Calcium Modulated Protein (SERCaMP) assay (AID 1508630; active = well fitted curve in the direction sought with a large enough effect; an effect the other way counts as inactive or inconclusive; also: % is scaled to controls: 0 for no effect and ±100 for the full control effect). The settings on record: SH-SY5Y GLuc-SERCaMP (Gaussia luciferase released on ER calcium loss) secretion, thapsigargin, luminescence; series mostly up to 38.4 µM. The essentials: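 The SH-SY5Y reporter protocol was run at 3 concentrations up to 38.3 uM (primary) or 11 concentrations (follow-up): 16 h compound, 100 nM thapsigargin for 4 h, then extracellular luciferase luminescence.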

The target of test [12] is 3',5'-cyclic-AMP phosphodiesterase 4B (Homo sapiens) (UniProt Q07343). Briefly: qHTS Assay for Inhibitors of PDE-IV (AID 607; active = well fitted activation curve with a large enough effect in the main read-out, with a control signal flat, not every such curve was filed as active; also: % of control where 0% means no effect). The settings on record: HEK293 ACTOne CNG channel cells, membrane potential fluorescence; series mostly up to 22.9 µM. The essentials: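 HEK293 ACTOne cells with CNG channel (1000/well), endogenous PDE4; membrane potential dye, compounds up to 22.9 uM final. Fluorescence Ex 535/Em 590; RO 20-1724 (100 uM final) as reference.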
3',5'-cyclic-AMP phosphodiesterase 4B (Homo sapiens), sequence (Q07343 whole entry, looked up): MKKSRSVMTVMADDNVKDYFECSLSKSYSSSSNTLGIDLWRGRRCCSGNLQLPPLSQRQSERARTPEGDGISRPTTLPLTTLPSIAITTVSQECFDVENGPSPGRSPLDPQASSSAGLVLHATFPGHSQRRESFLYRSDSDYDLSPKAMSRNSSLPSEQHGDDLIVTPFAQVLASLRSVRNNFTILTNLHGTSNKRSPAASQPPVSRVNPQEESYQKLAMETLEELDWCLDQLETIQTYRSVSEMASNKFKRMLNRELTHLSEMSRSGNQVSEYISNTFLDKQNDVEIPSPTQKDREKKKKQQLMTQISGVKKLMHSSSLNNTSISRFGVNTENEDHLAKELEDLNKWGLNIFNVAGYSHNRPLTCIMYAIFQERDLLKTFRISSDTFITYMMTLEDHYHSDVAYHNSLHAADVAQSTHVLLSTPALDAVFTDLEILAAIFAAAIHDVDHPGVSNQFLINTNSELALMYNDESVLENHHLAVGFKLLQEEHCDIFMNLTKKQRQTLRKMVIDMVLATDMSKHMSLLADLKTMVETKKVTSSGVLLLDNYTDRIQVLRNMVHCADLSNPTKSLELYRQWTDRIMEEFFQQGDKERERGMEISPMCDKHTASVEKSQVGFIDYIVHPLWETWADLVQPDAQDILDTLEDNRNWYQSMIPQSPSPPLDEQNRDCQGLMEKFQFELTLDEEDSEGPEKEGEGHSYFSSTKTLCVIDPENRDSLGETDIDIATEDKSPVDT

Test [13] is described as follows: qHTS Assay for Identification of Small Molecule Agonists for Hypoxia Response Element Signaling Pathway (AID 914; active = well fitted activation curve with a large enough effect in the signal ratio, with a control signal flat, not every such curve was filed as active; the % refers to the signal ratio; also: % of control where 0% means no effect). Particulars: ME-180 (cervical carcinoma) HRE-bla reporter, beta-lactamase ratio, CoCl2, 17 h; activation: hits give high values. In outline:
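HRE-bla ME-180 cells with beta-lactamase reporter under hypoxia response element, compounds with EC50 CoCl2 for 17 hours at 37 C. CCF4 substrate, 460nm/530nm emission ratio gave %Activity; AC50 from titration series.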

Cytochrome P450 3A4 (Homo sapiens), sequence (P08684 whole entry, looked up): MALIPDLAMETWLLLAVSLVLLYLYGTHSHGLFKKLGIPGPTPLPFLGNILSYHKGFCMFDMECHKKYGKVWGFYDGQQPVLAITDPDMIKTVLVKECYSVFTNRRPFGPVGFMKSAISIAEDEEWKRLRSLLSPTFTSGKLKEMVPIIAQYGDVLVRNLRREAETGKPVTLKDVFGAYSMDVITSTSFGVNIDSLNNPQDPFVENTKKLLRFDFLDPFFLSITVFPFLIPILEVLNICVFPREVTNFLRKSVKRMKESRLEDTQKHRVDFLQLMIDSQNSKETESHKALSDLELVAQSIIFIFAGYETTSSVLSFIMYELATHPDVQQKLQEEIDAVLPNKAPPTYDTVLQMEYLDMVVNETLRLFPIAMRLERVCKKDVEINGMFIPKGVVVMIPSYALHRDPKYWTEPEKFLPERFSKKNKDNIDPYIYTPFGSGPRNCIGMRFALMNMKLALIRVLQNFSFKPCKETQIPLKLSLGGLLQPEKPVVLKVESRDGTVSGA

With `COc1cccc(Cn2c(=O)cnc3cnc(Oc4cccc(Cl)c4)nc32)c1`, the Potency in test [1] was above 11.4 µM; in test [3], 12.6 µM (active); in test [6] it was above 9.22 µM; in [7], above 46 µM; in [9] it was 5.01 µM (active). Also, the activity change, negative = inhibition was -19.7% in test [2] and -4.32% in test [4]. In addition, the activity, negative = inhibition in test [5] is -20.6%. In addition, the Potency result in test [8] and in test [10] was “inactive” throughout. In addition, in test [11], the result was inactive.
For `CCNc1ncc2nc(-c3ccc(F)cc3)c(=O)n(CCC#N)c2n1`, the Potency in [1] was above 11.4 µM; in [3], 0.631 µM (active); in test [6] it was above 9.22 µM; in test [7] it was above 46 µM. Further, the activity change, negative = inhibition was -13.4% in [2] and -10% in [4]. For the same compound, the activity, negative = inhibition in test [5] is 16.7%. In addition, the Potency entry in test [8] was “inactive”. Also, in test [11], the result was inactive.
Take `O=c1c(-c2cc(F)cc(F)c2)nc2cnc(Oc3ccccc3)nc2n1C1CC1`: the Potency was above 11.4 µM in [1], 2.51 µM (active) in test [3], above 9.22 µM in test [6] and above 46 µM in [7]. The activity change, negative = inhibition is -6.73% in test [2] and -0.993% in test [4]. In test [5], the activity, negative = inhibition was -0.523%. The Potency entry in test [8] and in test [12] was “inactive” each time. In [13], the activation was 7.93%. In addition, the outcome in test [11] was inactive.
On to `COCCn1c(=O)c(-c2cc(F)cc(F)c2)nc2cnc(Oc3cccc(Cl)c3)nc21`, for which the Potency in test [1] is above 11.4 µM; in test [3] it was 5.01 µM (active); in test [6] it was above 9.22 µM; in [7], above 46 µM. The activity change, negative = inhibition is 30.2% in [2] and -9.31% in [4]. The activity, negative = inhibition in [5] is 24.9%. The Potency result in test [8], in test [12] and in test [10] was “inactive” throughout. For the same compound, the result in test [11] was inactive.
For the compound `COc1ccc(-n2c(=O)c(C)nc3cncnc32)cc1`, the Potency in [1] was above 11.4 µM; in test [6] it was above 9.22 µM; in [7], above 46 µM; in test [9], 5.01 µM (active). Also, the activity change, negative = inhibition in [2] is -7.74%; in test [4] it was 7.82%. In addition, the Potency result in test [3], in test [8], in [12] and in [10] was “inactive” each time. Further, the activity, negative = inhibition in test [5] was -15.1%. For the same compound, the result in [11] was inactive.
As to `COc1ccc(-c2nc3cnc(N4CCOCC4)nc3n(CCC#N)c2=O)cc1`, the Potency in test [1] was above 11.4 µM; in [3], 3.16 µM (active); in test [6] it was above 9.22 µM; in [7], above 46 µM. Further, the results for the activity change, negative = inhibition in test [2] and in [4] were 3.37% and 2.6%, respectively. For the same compound, in test [5], the activity, negative = inhibition was 16.9%. The Potency result in test [8] and in [12] was “inactive” each time. For the same compound, the result in [11] was inactive.
Turning to `COc1ccc(Oc2ncc3nc(C)c(=O)n(C)c3n2)cc1`, the Potency is above 11.4 µM in [1], 12.6 µM (active) in test [3], above 9.22 µM in test [6] and above 46 µM in test [7]. Moreover, the results for the activity change, negative = inhibition in test [2] and in test [4] were 14.2% and -1.39%, respectively. Further, in test [5], the activity, negative = inhibition was -6.21%. Also, the Potency result in test [8], in test [12] and in test [10] was “inactive” in each case. The outcome in [11] was inactive.
